Results on 30 molecules are retold here after PubChem BioAssay (EPA / NIEHS).

In general, AC50 refers to the concentration giving half of the maximal activity seen.

Activity calls are given as the source filed them. The calls were made as follows: active = hit-call score of the fitted dose curve at least 0.9, where 1 is the maximum; inactive = score below 0.9.

The first assay in a line: ATG_TCF_b_cat_CIS: Attagene CIS-FACTORIAL HepG2 Assay for human T-Cell-Factor with beta-catenin (TCF/b-cat) (AID 2282965). The following applies: HepG2 TCF/beta-catenin cis-reporter transcription, actives raise or lower the signal. Summed up:
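Using capillary electrophoresis as the read-out, labelled reporter cDNA fragments from transiently transfected HepG2 were sized and quantified. Exposure lasted 24 hours; activity in either direction was referenced to DMSO.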
`O=C(O)CCCCC(=O)O`: the result was inactive.
As to `Cc1oc(-c2ccccc2)nc1CCOc1cccc2c1ccn2CCC(=O)O`, the call was inactive.
As to `Cc1nc(C)nc(N2C[C@@H](C)N(c3ccnc([C@@H](C)O)n3)[C@@H](C)C2)n1`, the result was inactive.
As to `Cc1cc(=O)[nH]c(=S)[nH]1`, the outcome was inactive.
Regarding `Nc1ccc2c(c1)C(=O)c1ccccc1C2=O`, the molecule was classed as inactive.
As for `CCCCCCCCCCCCCCCC`, the outcome was inactive.
For `c1cc(-c2ccncc2)ccn1`, the result was inactive.
Still for that read-out and setting: next, `CC=Cc1ccc(O)c(OC)c1`: “inactive”; `Clc1cc(Cl)c(Cl)cc1Cl`: “inactive”; `CCCc1cc(=O)[nH]c(=S)[nH]1`: “inactive”.
In the case of `CCOC(=O)CCC(=O)OCC`, the molecule was called inactive.
Consider `O=C(N[C@@H](Cc1ccccc1)[C@@H](O)C(=O)N1C[C@@H](O)[C@@H](O)C1)c1cc2cc(Cl)ccc2[nH]1`, for which the molecule was called inactive.
The same measure, in the same setting: next, `O=[N+]([O-])C(CO)(CO)CO`: “inactive”; `NCCO`: “inactive”; `CC(=O)C(C)=CC1C(C)=CCCC1(C)C` (stereo not given): “inactive”.
As for `C=CCOC(=O)c1ccccc1C(=O)OCC=C`, the call was inactive.
The same measure, in the same setting: under `CCCCCCCCCCC` stands “inactive”.
Turning to `C=CCc1ccc(O)c(OC)c1`, the AC50 was 176 µM (active).
For the molecule `Oc1ccc2ccccc2c1N=Nc1ccccc1`, the outcome was inactive.
Regarding `CCCCOC(=O)CCCCCCCCC(=O)OCCCC`, the AC50 was 146 µM (active).
On to `COc1ccc2c(c1)c(CC(=O)O)c(C)n2C(=O)c1ccc(Cl)cc1`, for which the result was inactive.
As for `CC(=O)OC/C=C(\C)CCC=C(C)C`, the molecule was classed as inactive.
In the case of `O=C(OCCCCCOC(=O)c1ccccc1)c1ccccc1`, the molecule was called inactive.
For the molecule `CCCCCCCCCCCCCCCCCC(=O)O`, the call was inactive.
For `Cc1ccc2ncccc2c1`, the outcome was inactive.
As to `Nc1ccc(S(=O)(=O)c2ccc(N)cc2)cc1`, the outcome was inactive.
Regarding `COc1ccc(S(=O)(=O)N2C(=O)[C@@](c3ccccc3OC)(N3C[C@H](O)C[C@H]3C(=O)N(C)C)c3cc(Cl)ccc32)c(OC)c1`, the AC50 is 42.1 µM (active).
In the case of `CC1(C)CC(N=C=O)CC(C)(CN=C=O)C1` (stereo not given), the call was inactive.
The same measure, in the same setting: under `CNC(=O)[C@H]1O[C@@H](n2cnc3c(NCc4cc(Cl)ccc4OCc4cc(C)no4)ncnc32)[C@H](O)[C@@H]1N` stands “inactive”.
For `OC[C@@H](O)[C@@H](O)[C@H](O)[C@H](O)CO`, the result was inactive.

The next assay can be described thus: ATG_TAL_CIS: Attagene CIS-FACTORIAL HepG2 Assay for human TAL Basal Promoter (AID 2282966).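 Also: background control endpoint measuring basal TAL promoter reporter mRNA not a specific factor.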 The following applies: HepG2 Attagene cis-factorial TAL promoter reporter; actives raise or lower the signal. The procedure, abridged:
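In this cell-based multiplex, HepG2 liver cells bearing cis-promoter reporter constructs are dosed for 24 hours. Total RNA is reverse-transcribed and amplified, labelled fragments are sized by capillary electrophoresis, and signal changes are fitted bidirectionally versus DMSO.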
For the molecule `O=C(O)CCCCC(=O)O`, the result was inactive.
Take `Cc1oc(-c2ccccc2)nc1CCOc1cccc2c1ccn2CCC(=O)O`: the outcome was inactive.
With `Cc1nc(C)nc(N2C[C@@H](C)N(c3ccnc([C@@H](C)O)n3)[C@@H](C)C2)n1`, the molecule was classed as inactive.
The same measure, in the same setting: under `Cc1cc(=O)[nH]c(=S)[nH]1` stands “inactive”.
On to `Nc1ccc2c(c1)C(=O)c1ccccc1C2=O`, for which the molecule was classed as inactive.
Turning to `CCCCCCCCCCCCCCCC`, the outcome was inactive.
For `c1cc(-c2ccncc2)ccn1`, the result was inactive.
With `CC=Cc1ccc(O)c(OC)c1`, the call was inactive.
Take `Clc1cc(Cl)c(Cl)cc1Cl`: the molecule was classed as inactive.
As for `CCCc1cc(=O)[nH]c(=S)[nH]1`, the outcome was inactive.
On to `CCOC(=O)CCC(=O)OCC`, for which the molecule was classed as inactive.
In the case of `O=C(N[C@@H](Cc1ccccc1)[C@@H](O)C(=O)N1C[C@@H](O)[C@@H](O)C1)c1cc2cc(Cl)ccc2[nH]1`, the result was inactive.
In the case of `O=[N+]([O-])C(CO)(CO)CO`, the molecule was classed as inactive.
Regarding `NCCO`, the result was inactive.
With `CC(=O)C(C)=CC1C(C)=CCCC1(C)C` (stereo not given), the result was inactive.
For the molecule `C=CCOC(=O)c1ccccc1C(=O)OCC=C`, the outcome was inactive.
`CCCCCCCCCCC`: the result was inactive.
With `C=CCc1ccc(O)c(OC)c1`, the outcome was inactive.
For `Oc1ccc2ccccc2c1N=Nc1ccccc1`, the molecule was classed as inactive.
The same measure, in the same setting: next, `CCCCOC(=O)CCCCCCCCC(=O)OCCCC`: “inactive”; `COc1ccc2c(c1)c(CC(=O)O)c(C)n2C(=O)c1ccc(Cl)cc1`: “inactive”; `CC(=O)OC/C=C(\C)CCC=C(C)C`: “inactive”.
The same measure, in the same setting: under `O=C(OCCCCCOC(=O)c1ccccc1)c1ccccc1` stands “inactive”; under `CCCCCCCCCCCCCCCCCC(=O)O`, “inactive”.
With `Cc1ccc2ncccc2c1`, the molecule was classed as inactive.
Still for that read-out and setting: next, `Nc1ccc(S(=O)(=O)c2ccc(N)cc2)cc1`: “inactive”.
As to `COc1ccc(S(=O)(=O)N2C(=O)[C@@](c3ccccc3OC)(N3C[C@H](O)C[C@H]3C(=O)N(C)C)c3cc(Cl)ccc32)c(OC)c1`, the AC50 was 177 µM (active).
Regarding `CC1(C)CC(N=C=O)CC(C)(CN=C=O)C1` (stereo not given), the outcome was inactive.
Regarding `CNC(=O)[C@H]1O[C@@H](n2cnc3c(NCc4cc(Cl)ccc4OCc4cc(C)no4)ncnc32)[C@H](O)[C@@H]1N`, the call was inactive.
As to `OC[C@@H](O)[C@@H](O)[C@H](O)[C@H](O)CO`, the molecule was classed as inactive.

A short description of another assay: ATG_TGFb_CIS: Attagene CIS-FACTORIAL HepG2 Assay for human Transforming Growth Factor (TGF) (AID 2282967). The following applies: HepG2 Attagene CIS TGFb reporter, mRNA transcription; actives raise or lower the signal. The procedure, abridged: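 After a 24-hour incubation with compound, transfected HepG2 cells were lysed for RNA; reporter cDNA was amplified, fluorescently end-labeled and separated by CE. DMSO served as baseline for bidirectional fits.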
With `O=C(O)CCCCC(=O)O`, the result was inactive.
On the same count and under the same terms, next, `Cc1oc(-c2ccccc2)nc1CCOc1cccc2c1ccn2CCC(=O)O`: “inactive”.
`Cc1nc(C)nc(N2C[C@@H](C)N(c3ccnc([C@@H](C)O)n3)[C@@H](C)C2)n1`: the call was inactive.
Same read-out and setting: under `Cc1cc(=O)[nH]c(=S)[nH]1` stands “inactive”.
On the same count and under the same terms, next, `Nc1ccc2c(c1)C(=O)c1ccccc1C2=O`: “inactive”; `CCCCCCCCCCCCCCCC`: “inactive”; `c1cc(-c2ccncc2)ccn1`: “inactive”.
Same read-out and setting: under `CC=Cc1ccc(O)c(OC)c1` stands “inactive”; under `Clc1cc(Cl)c(Cl)cc1Cl`, “inactive”.
In the case of `CCCc1cc(=O)[nH]c(=S)[nH]1`, the molecule was classed as inactive.
Turning to `CCOC(=O)CCC(=O)OCC`, the outcome was inactive.
Consider `O=C(N[C@@H](Cc1ccccc1)[C@@H](O)C(=O)N1C[C@@H](O)[C@@H](O)C1)c1cc2cc(Cl)ccc2[nH]1`, for which the molecule was classed as inactive.
For the molecule `O=[N+]([O-])C(CO)(CO)CO`, the molecule was called inactive.
Turning to `NCCO`, the outcome was inactive.
The same measure, in the same setting: under `CC(=O)C(C)=CC1C(C)=CCCC1(C)C` (stereo not given) stands “inactive”.
The same measure, in the same setting: next, `C=CCOC(=O)c1ccccc1C(=O)OCC=C`: “inactive”; `CCCCCCCCCCC`: “inactive”; `C=CCc1ccc(O)c(OC)c1`: “inactive”.
As for `Oc1ccc2ccccc2c1N=Nc1ccccc1`, the AC50 was 100 µM (active).
As to `CCCCOC(=O)CCCCCCCCC(=O)OCCCC`, the call was inactive.
As to `COc1ccc2c(c1)c(CC(=O)O)c(C)n2C(=O)c1ccc(Cl)cc1`, the outcome was inactive.
On the same count and under the same terms, under `CC(=O)OC/C=C(\C)CCC=C(C)C` stands “inactive”.
As to `O=C(OCCCCCOC(=O)c1ccccc1)c1ccccc1`, the molecule was called inactive.
`CCCCCCCCCCCCCCCCCC(=O)O`: the outcome was inactive.
For `Cc1ccc2ncccc2c1`, the molecule was classed as inactive.
Take `Nc1ccc(S(=O)(=O)c2ccc(N)cc2)cc1`: the result was inactive.
As for `COc1ccc(S(=O)(=O)N2C(=O)[C@@](c3ccccc3OC)(N3C[C@H](O)C[C@H]3C(=O)N(C)C)c3cc(Cl)ccc32)c(OC)c1`, the AC50 was 145 µM (active).
`CC1(C)CC(N=C=O)CC(C)(CN=C=O)C1` (stereo not given): the molecule was called inactive.
For the molecule `CNC(=O)[C@H]1O[C@@H](n2cnc3c(NCc4cc(Cl)ccc4OCc4cc(C)no4)ncnc32)[C@H](O)[C@@H]1N`, the molecule was called inactive.
The same measure, in the same setting: under `OC[C@@H](O)[C@@H](O)[C@H](O)[C@H](O)CO` stands “inactive”.
